The results in this text go back to PubChem BioAssay AID1578 (Sanford-Burnham Center for Chemical Genomics, 2009).

The campaign covered roughly 290,000 compounds. About 3,000 (1%) were called active. Rule as the data show it: active = inhibition mostly above about 36% (no sharp cut-off); inactive = mostly below about 34%. For the sample, actives were picked, then their nearest neighbours and some compounds at random.

This assay in a line: inhibition of NOD1-driven NF-kB reporter – cell-based, luminescence, uHTS, primary screen (AID 1578).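 Also: HEK-293T reporter cells stimulated with the NOD1 agonist gamma-tri-DAP.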 The settings on record: NOD1-driven NF-kB luciferase reporter cells, at 4 µM, hits give high values. Background: A reporter such as luciferase makes a cellular process visible.
`CCC(CC)=N/N=C/c1c(O)n(CC)c2cc(C3=NNC(=O)CC3)ccc12`: the inhibition (in general, the drop in the measured response relative to a control, in per cent) is 60.5% (active).

As to `O=C1CSC(c2cn(-c3ccccc3)nc2-c2cc3ccccc3oc2=O)N1Cc1ccco1` (stereo unspecified), the inhibition was 3.1% (inactive).

`CC(C)(C)NC(=S)NCc1cccnc1`: the inhibition is 5.8% (inactive).

As for `O=C(O)CCc1ccc(-c2ccc(Br)cc2)n1Cc1ccco1`, the inhibition is -8.6% (inactive).

As for `CCOc1cc(Br)cc(/C=C2\SC(=Nc3ccccc3)NC2=O)c1O`, the inhibition was -86.1% (inactive).

On to `CCC(=O)c1c[nH]c(C(=O)N2CCOCC2)c1`, for which the inhibition is -10.3% (inactive).

As to `COc1cccc2[nH]c3c(N4CCN(Cc5ccc6c(c5)OCO6)CC4)ncnc3c12`, the inhibition was 60.8% (inactive).

For `O=C(CSc1ncccc1C(=O)O)NC1CCCCC1`, the inhibition was -47.1% (inactive).

In the case of `O=S(=O)(c1ccc(F)cc1)c1snnc1-c1ccccc1`, the inhibition was 24.9% (inactive).

Consider `COc1ccc(Cn2c3nc4ccccc4nc3c3c(=O)n(Cc4ccco4)cnc32)cc1`, for which the inhibition is 32.5% (inactive).

On to `S=c1nc(-c2ccccc2)[nH]c2ccccc12`, for which the inhibition is -26.9% (inactive).

As to `CCNc1nc(NC(C)C)nc(Oc2ccc(OCCOc3ccc(C)cc3)nn2)n1`, the inhibition was -39.7% (inactive).

Turning to `Cc1[nH]c2ccccc2c1C(=O)/C=C/c1ccccc1Cl`, the inhibition was -24.5% (inactive).

Take `COP(=O)(OC)C(Nc1ccc([N+](=O)[O-])cc1)c1ccccc1` (stereo unspecified): the inhibition was -11.2% (inactive).

For `c1cc2[nH]snc2c2nc(C3CC3)nc12`, the inhibition was 63.2% (active).

Turning to `CC(Sc1nnc(N)s1)C(=O)Nc1ccc(N2CCOCC2)cc1` (stereo unspecified), the inhibition was -20.5% (inactive).

In the case of `Cc1ccc(OCC(=O)NC(C)c2ccc(Cl)c(Cl)c2)c([N+](=O)[O-])n1` (stereo unspecified), the inhibition was -30.1% (inactive).

As for `O=C(N/N=C/c1c(F)cccc1Cl)C1CC1`, the inhibition was -15.7% (inactive).

In the case of `Cc1ccc2[nH]c3c(c2c1)CCCC3NC(=O)CCl` (stereo unspecified), the inhibition is 70% (active).

Take `Cc1ccc(-n2ncc3c(SCc4cccnc4)ncnc32)c(C)c1`: the inhibition is 1.6% (inactive).

For the molecule `c1ccc(CNc2nc(-c3cccs3)nc3ccccc23)nc1`, the inhibition was -27.4% (inactive).

Take `CC(/C=C/c1ccccc1)=N\NC(=O)c1ccncc1`: the inhibition was 0.4% (inactive).

Regarding `COc1ccccc1Oc1ccnc2cc(Cl)ccc12`, the inhibition is 27.5% (inactive).

For the molecule `C/C(=N\N(c1ccccc1)c1ccccc1)c1ccco1`, the inhibition was -19.4% (inactive).

As to `CCOC(=O)C1=C(C)NC(=O)NC1c1ccc2c(c1)OCO2` (stereo unspecified), the inhibition was 18% (inactive).

As for `CCOC(=O)C(CC)Sc1nnc2n1C(C)(C)Cc1ccccc1-2` (stereo unspecified), the inhibition was -5.8% (inactive).

Take `CC(=O)n1cc(Nc2ccc([N+](=O)[O-])cc2)c2ccccc21`: the inhibition is -18% (inactive).

As to `C=CCn1c(=O)c2c(nc3n2CCS3)n(C)c1=O`, the inhibition was 5.1% (inactive).

Turning to `CC(=O)Nc1ccc(S(=O)(=O)NCc2nc(-c3ccccc3)no2)cc1`, the inhibition is -7.6% (inactive).

`COc1ccc(N2CCN(C(=O)CSc3nc4[nH]ncc4c(=O)n3-c3ccc(Br)cc3)CC2)cc1`: the inhibition is 8.7% (inactive).

With `CC(=O)N(C)c1cccc(-c2ccc3nnc(C)n3n2)c1`, the inhibition is -5.9% (inactive).

Regarding `CCOc1ccc(NC(=O)c2cnsn2)cc1`, the inhibition was -6.3% (inactive).

Regarding `COc1cc(C(C(=O)NC2CCCCC2)N(Cc2ccco2)C(=O)c2cnccn2)cc(OC)c1OC` (stereo unspecified), the inhibition was -34.1% (inactive).

On to `COc1cccc(NC(=O)Cc2ccc3ccccc3c2)c1`, for which the inhibition is 15.2% (inactive).

On to `Cn1nc(-c2ccccc2)c2cc(C(=O)O)sc21`, for which the inhibition was -19.4% (inactive).

Turning to `CCc1c(C)c(C#N)c2[nH]c3ccccc3n2c1=S`, the inhibition was 1.4% (inactive).

For `CCC1C/C(=C\c2cccnc2)C(=O)/C(=C/c2cccnc2)C1` (stereo unspecified), the inhibition is 103% (active).

Consider `O=C1NC(=S)N/C1=C\c1cccnc1`, for which the inhibition is 33.9% (active).

On to `O=C(Nc1ccccc1)C1=C[C@H](c2csc3ccccc23)C[C@H](OCc2ccc(CO)cc2)O1`, for which the inhibition is -4.6% (inactive).

With `O=C(O)c1[nH]c2ccccc2c1C(c1c(F)cccc1Cl)c1c(C(=O)O)[nH]c2ccccc12`, the inhibition was -43.4% (inactive).

Consider `COc1ccc(-c2nnc(Nc3nc4c(OC)cccc4s3)o2)cc1`, for which the inhibition is -20.8% (inactive).

Consider `CN(C)C(=O)c1cc(F)ccc1Sc1cc(Cl)ccc1Cl`, for which the inhibition is -6.9% (inactive).

For the molecule `O=[N+]([O-])c1cc(S(=O)(=O)N2CCCC2)ccc1N/N=C1/CCCc2ccccc21`, the inhibition is 13.3% (inactive).

In the case of `Fc1ccc2nc(Nc3nc4c(F)cc(F)cc4s3)sc2c1`, the inhibition was 2.7% (inactive).

Take `O=C(CCS(=O)(=O)c1ccccc1)Nc1ccccc1N1CCOCC1`: the inhibition is -9% (inactive).

Take `COCCCNC(=S)N1CCN(S(C)(=O)=O)CC1`: the inhibition was -18.9% (inactive).

Regarding `COc1ccc(-c2onc(C)c2C)cc1S(=O)(=O)NCCc1ccco1`, the inhibition was 2.5% (inactive).

Regarding `COc1ccccc1NC(=S)NCCc1c[nH]c2ccccc12`, the inhibition was 86% (active).

In the case of `Cn1cnc([N+](=O)[O-])c1S(=O)(=O)c1ccc(Cl)cc1`, the inhibition is -30.1% (inactive).

Take `CC(C)NC(=O)NC(=O)COC(=O)c1cc[n+]([O-])cc1`: the inhibition is -6.6% (inactive).

In the case of `CCN(CC)CCNCc1cc(Br)ccc1OCC(=O)NCc1ccccc1`, the inhibition was 7.4% (inactive).

For the molecule `O=C(c1cccs1)c1no[n+]([O-])c1C(=O)c1cccs1`, the inhibition was 98.1% (active).

For the molecule `COc1cc(C(=O)NC2CC(C)(C)NC(C)(C)C2)cc(OC)c1OC`, the inhibition was -31.3% (inactive).

Regarding `COc1cc(OC)cc(-c2nnc(Nc3nc4c(F)cccc4s3)o2)c1`, the inhibition is 21% (inactive).

On to `CCOC(=O)COc1ccc2c(C)cc(=O)oc2c1C(=O)c1ccccc1`, for which the inhibition was 5.9% (inactive).

Regarding `Cc1cc(S(=O)(=O)Nc2ccc3c(c2)n(C)c(=O)n3C)ccc1F`, the inhibition is 0.4% (inactive).

Take `O=C(CN1C(=O)NC2(CCCCC2)C1=O)N1CCN(S(=O)(=O)c2ccccc2)CC1`: the inhibition is -35.1% (inactive).

For the molecule `Cc1c(C)c2c(OCC(=O)N3CCC(C(=O)NCC(C)C)CC3)cc3c(c2oc1=O)CCC(C)(C)O3`, the inhibition was -19.1% (inactive).

Regarding `Cc1nc(NC(=O)c2ccccc2)sc1C`, the inhibition was -84.9% (inactive).

Take `O=C(O)c1ccc(S(=O)(=O)c2ccc3c(c2)C(=O)N(c2ccc(Br)cc2)C3=O)cc1`: the inhibition is -8.2% (inactive).

As for `CSc1nc2sc(-c3ccccc3)cc2c(=O)n1N`, the inhibition was -13.6% (inactive).

For the molecule `COc1ccc(C(=O)CC(=O)Nc2ccc([N+](=O)[O-])cc2)cc1`, the inhibition is -14.5% (inactive).

As to `CC(=O)N/C(=C/c1ccc([N+](=O)[O-])cc1)C(=O)O`, the inhibition is -71.3% (inactive).

As to `O=C(COc1ccc(Cl)cc1)Nc1ncc([N+](=O)[O-])s1`, the inhibition was 73.5% (active).

In the case of `COc1ccc(NC2CCCN(C(=O)CCCN3CCCCC3=O)C2)cc1` (stereo unspecified), the inhibition is 19.3% (inactive).

For `COc1ccc(C(=O)NC2CCN(CC(=O)NCc3ccccc3F)CC2)cc1`, the inhibition is -30.3% (inactive).

Turning to `CC(=O)Nc1cccc(NC(=S)Nc2ccc(F)c(Cl)c2)c1`, the inhibition was 3% (inactive).

Regarding `CN1CCN(C(=S)c2cn(Cc3ccccc3F)c3ccccc23)CC1`, the inhibition is -13.6% (inactive).

Regarding `COc1cc2[nH]c(=O)n(CCC(=O)NCc3cccnc3)c(=O)c2cc1OC`, the inhibition was -17.4% (inactive).

As for `N#C/C(=C(/O)c1cc2ccccc2o1)c1nc2ccccc2s1`, the inhibition was 65.8% (active).

Regarding `CCCCOc1ccccc1/C=N/NC(=O)CC#N`, the inhibition is -26.1% (inactive).

With `CN1C(=O)/C(=C/c2ccc(C(F)(F)F)cc2)Sc2ccc(C(=O)N3CCN(c4ccccn4)CC3)cc21`, the inhibition is 17.8% (inactive).

Regarding `CCOC(=O)C1CCCN(C(=O)CNC(=O)Cn2ccc3ccccc3c2=O)C1` (stereo unspecified), the inhibition was -4.8% (inactive).

For the molecule `CC(C)CNC(=S)N1CCC(C(=O)c2ccc(F)cc2)CC1`, the inhibition was 61.7% (active).

Regarding `COc1ccc(NC(=O)CC(C(=O)O)N2CCCCC2)cc1` (stereo unspecified), the inhibition was 2.5% (inactive).

Consider `Cc1nnc(SCCn2c(N3CCCC(C)C3)nc3c2c(=O)[nH]c(=O)n3C)s1` (stereo unspecified), for which the inhibition is -9.1% (inactive).

For the molecule `COc1ccc(CCNC(=O)CSc2nc3ccccc3o2)cc1`, the inhibition was -19.1% (inactive).

On to `Cc1ccc(C(=O)/C=C/c2ccc(Br)cc2)o1`, for which the inhibition is 21% (inactive).

For the molecule `CCOC(=O)c1c(NC(=O)c2cccs2)sc2c1CCN(C(=O)OCC)C2`, the inhibition is 14% (inactive).

In the case of `O=C1NC(=S)S/C1=C\C=C\c1ccc([N+](=O)[O-])o1`, the inhibition is 39.6% (active).

For `O=C(OCCC1Oc2cccnc2NC1=O)c1ccc(Cl)cc1` (stereo unspecified), the inhibition was -29.2% (inactive).

As to `Cc1c(/C=N/NC(=O)c2cccnc2)c2ccccc2n1Cc1ccccc1`, the inhibition was 38.8% (active).

Turning to `COC(=O)c1sc(SC)c(S(=O)(=O)C(C)C)c1N/N=C(\C#N)S(=O)(=O)c1ccccn1`, the inhibition is -7.4% (inactive).

Regarding `Cc1nn(C)c(Oc2ccccc2)c1CCNS(=O)(=O)c1ccccc1`, the inhibition was 14.8% (inactive).

Turning to `COc1cc(C(=O)Nc2scc(-c3ccccc3)c2C(=O)O)cc(OC)c1OC`, the inhibition was -21.1% (inactive).

On to `Brc1ccc(N=Nc2ccc3ccccc3n2)cc1`, for which the inhibition is 43.4% (active).

On to `O=C(CSc1nc2ccccc2c(=O)n1CCCN1CCOCC1)c1c[nH]c2ccccc12`, for which the inhibition was 41% (inactive).

Consider `O=C(O)c1ccc(Sc2nnnn2-c2ccccc2)c([N+](=O)[O-])c1`, for which the inhibition is -15.3% (inactive).

In the case of `Cc1ccc2nc(-c3ccccc3)cn2c1`, the inhibition was 18% (inactive).

Turning to `OCCCC1CCCN(Cc2cn[nH]c2-c2ccc(F)cc2F)C1` (stereo unspecified), the inhibition was 75% (active).

Turning to `O=C(Nc1nc(-c2ccc3c(c2)OCO3)cs1)C1CC1`, the inhibition was -36.4% (inactive).

As for `C=CCC(c1ccccc1F)N(CCN1CCOCC1)C(=O)Nc1cccc(Cl)c1` (stereo unspecified), the inhibition is 7.7% (inactive).

Regarding `COc1ccc(CNC(=O)c2ccc(C(C)(C)C)cc2)cc1`, the inhibition was -24.6% (inactive).

As to `CN(c1ccccc1)c1ccc(/C=C(\C#N)c2nnc3n2CCCCC3)cc1[N+](=O)[O-]`, the inhibition was 78.8% (active).

As to `CCC(=O)NC(C)C(c1cccs1)N1CCN(Cc2ccccc2)CC1` (stereo unspecified), the inhibition is -18.4% (inactive).

In the case of `N#Cc1c(N2CCCC(O)C2)nc(N)c2c(N)nc3c(c12)CC(=O)N3C12CC3CC(CC(C3)C1)C2` (stereo unspecified), the inhibition was 72% (active).
